The results in this text go back to the supplement of paper PMC6555819.

In this assay the test system is VDR:RXRa (NR concentration 270 nM, RXRa partner concentration 90 nM). Description: PBM binding z-score (relative to random genomic background probes); higher = stronger binding; sequences stand for … in GC…GCGATTGACAGCGTAGAATGAAGG
The method, then: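 Protein-binding microarray (Agilent 4x180K custom design, double-stranded 60-nt probes: 5' GC cap, 34-nt variable region, 24-nt constant primer region; full probe sequence given). Purified or IVT nuclear receptor:RXRα heterodimers (3:1 NR:RXRα, mostly 270:90 nM) or homodimers were incubated for 1 h in PBS with 2% milk and no ligand, then detected with Alexa488 antibodies. Fluorescence from o1-orientation probes (~5 replicates averaged) was converted to z-scores against 500 random hg19 background probes. Variable regions are seed direct-repeat (DR0–DR5) sites, all their single-nucleotide variants and half-site ablations.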
GATACAGGGTCAGCTAGAGGCCAGACTATGGAAA: the PBM binding z-score worked out at 3.23.

For the sequence TCTATTAGTTGAAGGGCGACCGACGAGTCCGTTT, the PBM binding z-score is 0.925.

Regarding TAGGCTAGGTCAGATCGGGCCAGTATACGCTATA, the PBM binding z-score is 0.927.

Sequence GATACAGGGTCAGCGAGAGGCCAGAGTATGGAAA registered a PBM binding z-score of 3.67.

Sequence ATAATGAGGTTACCAAAGATCAGGGAAACGCTTG gave a PBM binding z-score of 1.81.

TCTTGTAGATCATAGGTTAAGAAAGCCGAAGCCT showed a PBM binding z-score of 0.86.

On to GCTATAAGTTGAAAGGGCAACCGAATGATTCTCG, for which the PBM binding z-score amounted to 0.931.

Regarding CGTCAAAGTTCAAGGTAACATAACAGAAAGCAGC, the PBM binding z-score turned out to be 3.63.

Take ATACCAAGGTGATCGTGAGGGCGTTGATACTAAC: the PBM binding z-score turned out to be 1.42.

In the case of ACAGACAGGTGATGAAGGTAATTCAGGCTATCAT, the PBM binding z-score was determined as 0.0212.

As for GCTAGCAGGCCATTTGGGTCACTTAATGACGGGC, the PBM binding z-score worked out at 0.902.

Consider AGAATGAGGTTATTAAGATCAGGGAGTTGCGGTC, for which the PBM binding z-score was found to be 2.3.

In turn, GCTATTTGTTGAAAGGGCAACCGAATGATTCTCG showed a PBM binding z-score of 0.521.

GATACAGGGTCAGCTAGAGGCCGGAGTATGGAAA: the PBM binding z-score is 2.8.

The sequence TGTCAAAGTTCAATGGTAACGTAAGTATCCACAC registered a PBM binding z-score of 3.81.

Turning to ATCGAAAGGTCGACGAGGTTAGTATACACCGTTT, the PBM binding z-score worked out at 6.41.

CCTAGTGGGCCACGAAAGGTCATTGATTCAGTGA displayed a PBM binding z-score of 4.05.

TCTTGTAGATCAACAGGAGGTGAAGAAAGATCGA displayed a PBM binding z-score of 0.032.

As to TCATATAGGGAAAAGGTGAAAGTCGGTGTGGTAA, the PBM binding z-score amounted to 1.29.

Sequence CTCGAAAGGTCGTGTTCAGGTGAGTATACCAAAC had a PBM binding z-score of 3.35.

Turning to GCTATTAGTTGAAAGGACAACCGAATGATTCTCG, the PBM binding z-score is -0.113.

ACAGACAGGTGATGAAGGTAACTAAGGCTATCAT had a PBM binding z-score of 0.295.

GCGACTGGGGCGTCAGCAGGTTACCATAACTTAA displayed a PBM binding z-score of -0.382.

CGTCAAATTTCAACTAAGGTAACGTAAAGCACGC displayed a PBM binding z-score of 0.709.

Sequence TCGAGTAGGGTAGGGGCATTCAGAATGGCGTCGA displayed a PBM binding z-score of 0.426.

Regarding TTACCAAGGTGATGGTCGTTGATCCCTCTGTAGA, the PBM binding z-score is -0.193.

In turn, CTACCACGGTGAACAAGGTCGTTGATTACTATTC gave a PBM binding z-score of 3.47.

The sequence CTTATTAGTTGACCATAAGGGCAACCGAAGCTCG had a PBM binding z-score of 0.523.

For TCTTGTAGATCACCAGGAGGTTAAGAAAGATCGA, the PBM binding z-score came out at 0.799.

Consider ATCGACAGGTCGTGAGGTGAGTATACAGAAAGGC, for which the PBM binding z-score was 1.12.

In turn, AGTCAAAGTTCATCTAGGTTACGTAAGATATGCT yielded a PBM binding z-score of 5.8.

In the case of GCGACTGGGGCAGAGCAGGTTACCATAAGGTTGG, the PBM binding z-score was -0.508.

In turn, ATCGAAAGGTCGACGATGTGAGTATACACCGTTT returned a PBM binding z-score of 2.51.

The sequence GCATATAGGTAATACCAGGTGAAAGTCCGATTGT returned a PBM binding z-score of -0.00851.

GCTGCTAGGTCAACTGATGGTAAGCTAAAGCTCG: the PBM binding z-score is 1.23.

As to TCATATAGGTAAACAGGTGATAGTCCGTAAGTTA, the PBM binding z-score was 0.955.

GGAACGAGGGCATACGAGTTGATAGCATGGCGAT had a PBM binding z-score of 2.73.

Sequence ATCTCTAGGTAAAAGTTCAATGAATCCCGAGGAT yielded a PBM binding z-score of 2.25.

GCTCGTAGATCAAGGTTAAGAAAGACTAAGCTAA gave a PBM binding z-score of -0.0501.

Sequence TAGCCTAGGTCATTCAGGGTCCAGTATAGAAAGC registered a PBM binding z-score of 4.41.
